# HTT-AS act: Primary qHTS for Identification of Small Molecule Activators of Huntingtin-Antisense Promoter Activity | HEK293 HTT-AS promoter firefly luciferase reporter, 24 h; response scale: percent change from vehicle, -100% = no light | Potency, µM (highest dose often 57.5 µM), for the others: at the highest dose activity change, positive = activation, usual class: activators | 48,000 compounds, 0.24% hits | AID 1508624, 2021; further: potency means the concentration at half of the fitted maximal effect; nearly all actives have a fitted effect of over 55% in size
#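 HEK293 cells carrying firefly luciferase reporters were seeded at 2,500 per well in Opti-MEM and cultured for 24 h. They were then treated with compounds at up to 57.5 uM final for 24 h at 37 degrees C before Dual-Glo luminescence readout.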
# FH mod: Identification of activators of human fumarate hydratase by quantitative high-throughput screening. Fumarate hydratase, mitochondrial (Homo sapiens), P07954. FH coupled MDH/diaphorase resazurin fluorescence, 15 min. 54,000 compounds, 0.22% hits. AID 1347055, 2019. Potency, µM (titrated, usually from 79.9 µM), without a hit: top-dose activity change, negative = inhibition, most hits filed as inhibitors; further: potency means the concentration at half of the fitted maximal effect; on the % scale 0 is the no-effect control and ±100 the full control effect; the screen sought activators but most active calls are inhibition curves; nearly all actives have a fitted effect of over 45% in size
# Target sequence (P07954 whole entry, looked up): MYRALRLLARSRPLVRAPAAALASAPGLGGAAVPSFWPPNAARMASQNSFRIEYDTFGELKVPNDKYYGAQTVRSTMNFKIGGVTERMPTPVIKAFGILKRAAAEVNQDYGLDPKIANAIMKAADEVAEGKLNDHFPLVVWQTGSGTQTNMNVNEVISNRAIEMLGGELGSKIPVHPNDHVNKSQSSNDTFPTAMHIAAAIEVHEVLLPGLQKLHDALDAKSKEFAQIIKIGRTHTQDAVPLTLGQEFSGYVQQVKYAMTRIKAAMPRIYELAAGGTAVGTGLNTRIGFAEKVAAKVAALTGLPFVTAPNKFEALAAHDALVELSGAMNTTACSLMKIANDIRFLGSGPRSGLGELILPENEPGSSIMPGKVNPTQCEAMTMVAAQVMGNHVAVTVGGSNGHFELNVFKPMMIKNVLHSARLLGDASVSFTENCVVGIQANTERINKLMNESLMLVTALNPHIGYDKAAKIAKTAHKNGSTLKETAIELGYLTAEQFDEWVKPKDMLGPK
# HTT prom inh: Primary qHTS for Identification of Small Molecule Inhibitors of Huntingtin Promoter Activity. AID 1508623, 2021. 48,000 compounds, 0.93% hits. HEK293 HTT promoter firefly luciferase reporter, 24 h. Potency, µM (top dose mostly 57.5 µM), for inactives: at the highest dose activity change, negative = inhibition, usual class: inhibitors; further: potency means the concentration at half of the fitted maximal effect; nearly all actives have a fitted effect of over 50% in size
#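 HEK293 cells carrying firefly luciferase reporters were seeded at 2,500 per well in Opti-MEM and cultured for 24 h. They were then treated with compounds at up to 57.5 uM final for 24 h at 37 degrees C before Dual-Glo luminescence readout.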
# GPR32 ag: qHTS for Agonists of Human Resolvin D1 Receptor DRV1 | Probable G-protein coupled receptor 32 (Homo sapiens), O75388 | CHO-K1 GPR32 beta-arrestin PathHunter luminescence, 90 min; zero percent set by DMSO-only wells | activation, % at 76.9 µM | 48,000 compounds, 2.5% hits | AID 1346428, 2018;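 active means activation of at least 60% and not above a set upper limit, about 1 call in 100 departs from these limits; inconclusive means activation of 40% to 60%, or above that upper limit; inactive means activation under 40%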; further: 0% is about no effect
#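 Agonism was scored by beta-Gal fragment complementation (chemiluminescent read, 1 h detection at ambient temperature) reporting beta-arrestin binding to GPR32 in engineered CHO-K1 cells. Compound treatment lasted 90 min at 37 C, normalized to a DMSO basal control.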
# NTMT1 inhibitor: Primary qHTS for Inhibitors of N-terminal methyltransferase 1 (NTMT1): MTaseGlo Assay; AID 1645870, 2021; 59,000 compounds, 2.5% hits; NTMT1 MTase-Glo SAH luminescence, purified enzyme; N-terminal Xaa-Pro-Lys N-methyltransferase 1 (Homo sapiens), Q9BV86; Potency, µM (titrated, usually from 114 µM), for inactives: top-dose activity change, negative = inhibition, actives largely listed as inhibitors;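 further: potency means the concentration at half of the fitted maximal effect; plate controls were DMSO vehicle for no effect and no enzyme for full effect; nearly all actives have a fitted effect of over 65% in size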
# Target sequence (Q9BV86 whole entry, looked up): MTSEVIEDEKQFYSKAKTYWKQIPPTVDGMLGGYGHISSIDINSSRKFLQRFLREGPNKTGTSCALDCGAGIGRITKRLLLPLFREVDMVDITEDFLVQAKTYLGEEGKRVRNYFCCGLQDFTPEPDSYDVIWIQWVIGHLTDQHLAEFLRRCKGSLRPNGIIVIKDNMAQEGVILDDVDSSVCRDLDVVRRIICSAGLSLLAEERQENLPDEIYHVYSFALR
# CLK4 KinaseGlo: Confirmation Assay for Inhibitors of CDC-like Kinase 4 (Kinase-Glo Assay): SAR round 2. shares compounds with NTMT1 inhibitor. recombinant Clk4, Kinase-Glo ATP luminescence, 4.5 h. Potency, µM (titrated, usually from 76.9 µM), for the others: at the top dose activity, negative = inhibition, usual class: inhibitors. 90 compounds, 90% hits. AID 493204, 2011
# Sfp PPTase inh: qHTS Assay for Inhibitos of Bacillus subtilis Sfp phosphopantetheinyl transferase (PPTase): Chemistry Optimization Followup | shares compounds with NTMT1 inhibitor | purified Sfp PPTase enzyme activity, qHTS | Potency, µM (series often up to 114 µM), inactives show at the top dose activity change, negative = inhibition, hits mostly inhibitors | 230 compounds, 78% hits
# HM489 growth: qHTS for Inhibitos of Bacillus subtilis Sfp phosphopantetheinyl transferase (PPTase): Chemistry Optimization Followup in B. Subtilis HM489; shares compounds with NTMT1 inhibitor; B. subtilis HM489 (acpS-) growth, BacTiter-Glo, 5 h; Potency, µM (doses to about 114 µM), for the others: at the highest dose activity change, negative = inhibition, actives largely listed as inhibitors; 220 compounds, 50% hits
# Sfp PPTase gel: Gel-Based Assay for Inhibitos of Bacillus subtilis Sfp phosphopantetheinyl transferase (PPTase): Chemistry Optimization Followup; purified Sfp PPTase, gel-based product detection; 220 compounds, 54% hits; Potency, µM (series often up to 250 µM), for the others: at the top dose activity change, negative = inhibition, most hits filed as inhibitors; shares compounds with NTMT1 inhibitor
# Sfp inh gel: qHTS Assay for Inhibitors of Bacillus subtilis Sfp phosphopantetheinyl transferase (PPTase): Gel Based Assay | purified Sfp PPTase, gel-based product detection | shares compounds with NTMT1 inhibitor | Potency, µM (series often up to 250 µM), for inactives: top-dose activity change, negative = inhibition, hits mostly inhibitors | 45 compounds, 90% hits
# Sfp inh SAR2: qHTS Assay for Inhibitors of Bacillus subtilis Sfp phosphopantetheinyl transferase (PPTase): SAR Round 2; shares compounds with NTMT1 inhibitor; purified Sfp enzyme, PPTase activity, qHTS; Potency, µM (doses to about 57.1 µM), inactives show top-dose activity change, negative = inhibition, hits mostly inhibitors; 230 compounds, 87% hits; AID 602370, 2012
# hGST ctr: qHTS Assay for Inhibitors of Bacillus subtilis Sfp phosphopantetheinyl transferase (PPTase): SAR in hGST A1-1 | shares compounds with NTMT1 inhibitor | hGST A1-1 enzyme activity counter-screen, qHTS | Potency, µM (doses to about 114 µM), inactives show at the top dose activity change, negative = inhibition, actives largely listed as inhibitors | 55 tested, under 10 active | AID 602391, 2012
# HSD17B4 inh: Extended Characterization of HPGD Inhibitors: Counterscreen Against HSD17b4. Potency, µM (top dose mostly 57.1 µM), without a hit: at the top dose activity change, negative = inhibition, usual class: inhibitors. 230 compounds, 10% hits. shares compounds with NTMT1 inhibitor. purified HSD17B4, estradiol/NAD+, NADH fluorescence. AID 743187, 2013
# ALDH1A1 inh: Extended Characterization of HPGD Inhibitors: Counterscreen Against ALDH1A1; shares compounds with NTMT1 inhibitor; Potency, µM (series often up to 57.1 µM), for inactives: top-dose activity change, negative = inhibition, most hits filed as inhibitors; recombinant ALDH1A1, NADH fluorescence, propionaldehyde/NAD+; 230 compounds, 93% hits
# NNMT counter: Counterscreen qHTS for Inhibitors of N-terminal methyltransferase 1 (NTMT1): NNMT MTaseGlo assay | shares compounds with NTMT1 inhibitor | NNMT MTase-Glo luminescence, SAH detection | Potency, µM (titrated, usually from 57.1 µM), inactives show top-dose activity, negative = inhibition, usual class: inhibitors | 120 compounds, 10% hits | AID 1645878, 2021
# Active calls of the source: *; u = inconclusive; x = not tested or not shown; ! = repeats disagree; [ ] = dose if it differs, or a comment. Shown are actives, neighbours in structure and some others; about 4.7% of the full set was active somewhere. Unless noted, the call rests on the fitted dose curve; in most records, active means well fitted curve in the direction sought with a large enough effect; inconclusive means small, poorly fitted or top-dose-only effect, or another doubt; inactive means no such curve, though single readings can be large; an effect the other way counts as inactive or inconclusive.
SMILES,HTT-AS act,FH mod,HTT prom inh,GPR32 ag,NTMT1 inhibitor,Sfp PPTase inh,HM489 growth,Sfp PPTase gel,Sfp inh SAR2,HSD17B4 inh,ALDH1A1 inh,others
CCCCN(c1ccccc1)S(=O)(=O)c1ccc2c(c1)CC(C)N2C(=O)C1CC1 (centres undefined),-38%,-29%,u,-25,8%,x,x,x,x,x,x,
Cc1ccnc(NC(=S)N[C@H]2CCN(c3cccc(C(F)(F)F)c3)C2)c1,x,x,x,x,8%[57.5 µM],-3%,u,u,u,0%,22µM*,
Cc1ccnc(NC(=S)N2CCN(c3cccc(C(F)(F)F)c3)CC2)c1,x,x,x,x,x,4.7µM*,12µM*,0.32µM*!,0.65µM*,-25%,7.6µM*,Sfp inh gel=4.3µM*;hGST ctr=-3%
COc1ccc(NC(=O)c2cnc(N3CCOCC3)c3ccccc23)cc1OC,-25%,-19%,-26%,-9,1%,x,x,x,x,x,x,
Cc1ccc(C(C)OC(=O)C2(C)CCC(C(=O)O)C2(C)C)cc1 (centres undefined),1%,2%[53.3 µM],1%,-2,21%[57.5 µM],x,x,x,x,x,x,
COc1ccc2c(c1)[C@@H]1C[C@]1(C(=O)N1[C@@H]3CC[C@H]1CN(C)C3)Cn1c-2c(C2CCCCC2)c2ccc(C(=O)NS(=O)(=O)N(C)C)cc21,x,-25%,x,x,10%,x,x,x,x,x,x,
Cc1cc(C)nc(NC(=S)N2CCN(c3ccc4cn(C)nc4c3)CC2)c1,x,x,x,x,u,13µM*,12%,-68%,11µM*,u,22µM*,
Cc1cc(C)cc(-n2nnc(-c3nsc(NC(=O)c4ccccc4Cl)n3)c2C)c1,-22%,10%,-13%,u,-12%,x,x,x,x,x,x,
COc1ccc(NC(=O)Cn2c(=O)oc3cc(S(=O)(=O)NC4CCCC4)ccc32)cc1OC,-24%,-1%,u,-3,-4%,x,x,x,x,x,x,
COc1cccc(NC(=S)N2CCN(c3ccc(Cl)c(Cl)c3)CC2)n1,x,x,x,x,x,u,30%,95µM*,8.1µM*,u,6.1µM*,Sfp inh gel=107µM*;hGST ctr=u
COc1ccnc(NC(=S)N2CCN(c3ccc(Cl)cc3Cl)CC2)c1,x,x,x,x,u,3µM*,13µM*,7.9µM*,0.46µM*,-6%,4.3µM*,Sfp inh gel=3.4µM*;hGST ctr=4%
C[C@@H](Oc1cc(-n2cnc3ccc(OC4CCN(C)CC4)cc32)sc1C(N)=O)c1ccccc1C(F)(F)F,x,-11%,x,x,2.2µM*,x,x,x,x,x,x,NNMT counter=u
CN(C)c1ccc(Nc2nc(N)n(C(=O)c3c(F)cccc3F)n2)cc1,24µM*,-25%[53.3 µM],21%,x,u,x,x,x,x,x,x,NNMT counter=-13%
Cc1cc(C)nc(NC(=S)N2CCN(c3ccc(Cl)cc3Cl)CC2)c1,x,x,x,x,x,1.2µM*,8.3µM*,3.2µM*,1µM*,5%,17µM*,Sfp inh gel=3.8µM*;hGST ctr=2.4µM*
Cc1cc(C)nc(NC(=S)N2CCN(c3ncccc3Cl)CC2)c1,x,x,x,x,u,3.7µM*,-17%,u,2µM*,-17%,19µM*,
Cc1cc(C)cc(NC(=O)CSc2oc(-c3ccco3)nc2S(=O)(=O)c2ccc(Cl)cc2)c1,-60%,10%,u,0,-2%,x,x,x,x,x,x,
Cc1ccnc(NC(=S)N2CCC(Nc3cccc(C(F)(F)F)c3)CC2)c1,x,x,x,x,-17%,1.9µM*,12µM*,0.4µM*,1µM*,2%,4.8µM*,
NC(=O)c1cccc(-c2cc(OC(=O)NC3CCCCC3)ccc2O)c1,x,-12%,x,x,u,x,x,x,x,x,x,NNMT counter=-18%
OCCn1cc(-c2cnc3nnn(Cc4ccc5ncccc5c4)c3n2)cn1,5%,-1%,0%,x,-2%[57.5 µM],x,x,x,x,x,x,NNMT counter=-19%
